SENP6 inh: SENP6 protease inhibition | inhibition, % at 10 µM | 330,000 tested, 1.8% active | Recombinant SENP6 catalytic domain, aminoluciferin luminescence | Q9GZR1 | AID 2599;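 active means inhibition above about 50% at the single tested dose, limit read from the data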;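 further: plate controls were DMSO wells with enzyme for no effect and DMSO wells lacking enzyme for full effect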
C8 TRAIL sens: caspase-8 TRAIL sensitization | NB7+C8 cells + TRAIL, ATPlite viability luminescence | inhibition (viability loss, TRAIL sensitization), % at 10 µM | 360,000 tested, 1% active | AID 624354;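 active means compounds causing at least 50% loss of cell viability in the single-dose screen, relative to plate controls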
SENP8 block-1: SENP8 protease inhibition; Q96LD8; purified SENP8, Z-RLRGG-aminoluciferin cleavage, luminescence; inhibition, % at 10 µM; 330,000 tested, 1.2% active; AID 2540; in the data active means inhibition above about 50%
SENP8 block-2: blocks human SENP8 cleavage of Nedd8 substrate; Q96LD8; recombinant SENP8, Nedd8 substrate fluorescence; inhibition, % at 20 µM; 360,000 tested, 0.64% active; in the data active means inhibition mostly above about 40%, no sharp cut-off; inactive means mostly below about 27%
SENP7 inh: SENP7 protease inhibition; inhibition, % at 5 µM; AID 434973; Q9BQF6; 330,000 tested, 1.5% active; recombinant SENP7, Z-RLRGG-aminoluciferin luminescence, 40 min;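 active means inhibition above about 50% at the single test dose, limit read from the data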;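 further: plate controls were DMSO with enzyme for no effect and no enzyme buffer wells for full effect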
Target sequence (Q9BQF6 706-1050 limits assumed): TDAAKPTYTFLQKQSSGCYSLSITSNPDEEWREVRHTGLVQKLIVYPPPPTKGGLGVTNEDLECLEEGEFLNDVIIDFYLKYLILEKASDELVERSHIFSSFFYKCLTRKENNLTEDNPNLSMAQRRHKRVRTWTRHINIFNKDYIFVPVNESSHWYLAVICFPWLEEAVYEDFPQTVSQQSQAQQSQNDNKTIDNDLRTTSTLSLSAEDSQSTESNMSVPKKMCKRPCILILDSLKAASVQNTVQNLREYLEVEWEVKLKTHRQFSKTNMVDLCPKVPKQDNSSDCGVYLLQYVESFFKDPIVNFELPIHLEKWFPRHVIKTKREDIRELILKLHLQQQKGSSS
PPC-1+TRAIL kill: kills PPC-1 cancer cells in the presence of TRAIL; PPC-1 cells + TRAIL, ATPLite viability luminescence; cell killing (% activity), % at 4 µM or 5 µM; 220,000 tested, 0.41% active; AID 1443;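 active means cell killing above 50% in the first pass at 4 µM, then a duplicate retest at 5 µM averaging 50% or more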;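 further: plate controls were cells with TRAIL plus DMSO for no effect and medium-only wells lacking cells for full effect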
PPC1 cytotox: kills PPC-1 cells. 1,200 tested, 50% active. PPC-1 viability, ATPlite luminescence, overnight. cytotoxicity, % at 5 µM. shares compounds with PPC-1+TRAIL kill. AID 1447;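 active means reconfirmed compounds whose average cytotoxicity reaches 50% or more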;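 further: 0% = DMSO-treated cells and 100% = wells holding medium but no cells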
SENP8 conf-1: human SENP8 inhibition, confirmed. 6,200 tested, 40% active. Recombinant SENP8, Z-RLRGG-aminoluciferin luminescence, 60 min. inhibition, % at 12.5 µM. shares compounds with SENP7 inh;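 active means mean inhibition across replicates above about 50%, limit read from the data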
SENP6 conf: human SENP6 inhibition, confirmed. AID 488915. recombinant SENP6, Z-RLRGG-aminoluciferin luminescence. inhibition, % at 12.5 µM. 6,200 tested, 58% active. shares compounds with SENP7 inh
SENP7 confirm: confirmation of human SENP7 protease inhibitors. 6,200 tested, 69% active. inhibition, % at 12.5 µM. recombinant SENP7, Z-RLRGG-aminoluciferin luminescence, 40 min. shares compounds with SENP7 inh
Casp3 select: selectivity test for SENP inhibitors: human caspase-3 inhibition | AID 488918 | inhibition, % at 12.5 µM | 6,200 tested, 60% active | purified caspase-3, Z-DEVD-aminoluciferin luminescence, 60 min | shares compounds with SENP7 inh;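 active means mean inhibition above about 50%, limit read from the data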;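 further: plate controls were enzyme with DMSO for no effect and wells without caspase-3 for full effect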
Target sequence (P42574 28-227 limits assumed): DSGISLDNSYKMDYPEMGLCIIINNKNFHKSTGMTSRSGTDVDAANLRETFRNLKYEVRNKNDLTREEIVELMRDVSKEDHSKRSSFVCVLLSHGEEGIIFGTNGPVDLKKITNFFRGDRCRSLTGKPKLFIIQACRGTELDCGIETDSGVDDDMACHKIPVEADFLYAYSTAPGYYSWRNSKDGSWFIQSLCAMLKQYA
SENP luc ctr: interferes with luciferase luminescence in SENP counter-screen | shares compounds with SENP7 inh | Pre-incubated SENP8/Z-RLRGG-aminoluciferin, luciferase luminescence interference | inhibition, % at 12.5 µM | 6,200 tested, 39% active | AID 488919;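 active means mean inhibition above about 50% when retested at one dose, limit read from the data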;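 further: plate controls were DMSO wells with completed reaction for no effect and substrate without enzyme for full effect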
SENP8 conf-2: confirmation of human SENP8 protease inhibitors | shares compounds with SENP8 block-2 | purified SENP8, Nedd8-AMC/pro-Nedd8 cleavage fluorescence, 30 min | inhibition, % at 25 µM | 1,400 tested, 15% active | AID 624319; in the data active means inhibition mostly above about 39%, no sharp cut-off; inactive means mostly below about 34%
The depositor's hits bear a star; · = no result given. In the library only some 3% were active in any assay of this set; here they are far more common.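 How the source made its calls, unless noted: active means mean inhibition above about 50% in the one-dose retest (limit read from the data); inactive means the rest.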

SMILES	SENP6 inh	C8 TRAIL sens	SENP8 block-1	SENP8 block-2	SENP7 inh	PPC-1+TRAIL kill	SENP8 conf-1	SENP6 conf	SENP7 confirm	Casp3 select	SENP luc ctr	others
CCOC(=O)c1c(CSC(=N)N)n(-c2ccc(Br)cc2)c2cc(Br)c(OC(C)=O)cc12	·	9	·	8	·	14	·	·	·	·	·
CCOC(=O)[C@]12CCC=C1N(Cc1ccco1)C(=O)[C@H](CC(=O)NCc1cccs1)C2	·	-4	·	0	·	·	·	·	·	·	·
Cc1cnc(NC(=O)c2cccs2)s1	69*	46	50	-9	57*	·	62*	60*	86*	84*	34
COc1ccc(C=NNC(=O)CCCC(=O)NN=Cc2ccc(OC)c(OC)c2)cc1OC	·	1	·	-22	·	·	·	·	·	·	·
Cc1ccc(-n2nnc(-c3nccn3C)n2)cc1	84*	71*	86*	-10	87*	55*	90*	90*	100*	97*	90*	PPC1 cytotox=53*
Cc1ccc(-c2cc3nc(C)cc(NCc4ccco4)n3n2)cc1	81*	63*	74*	-329	92*	14	46	38	61*	63*	38	PPC1 cytotox=20
Cc1ccc(/C=C/c2nc3ccccc3c(=O)[nH]2)cc1	90*	93*	86*	-152	98*	93*	48	55*	43	38	8	PPC1 cytotox=92*
Cc1nc2nc(-c3cccs3)cn2nc1C	-3	0	-9	-367	-7	-12	·	·	·	·	·
Cc1ccc(/C=C/C(=O)c2ccc(N3CCOCC3)cc2)s1	81*	73*	68*	-12	35	80*	-1	33	33	16	0	PPC1 cytotox=78*
CCOc1ccc(C(=O)Nc2cc(C)ccn2)cc1	91*	90*	91*	10	96*	91*	-12	90*	100*	96*	91*	PPC1 cytotox=90*
Fc1ccc(-c2nnc(NC3=NCCCCC3)o2)cc1	91*	75*	89*	19	98*	66*	11	95*	102*	98*	75*	PPC1 cytotox=64*
O=C(O)C1CC(c2ccc(F)cc2)=NO1 (stereo unspecified)	-20	1	-6	11	6	-4	·	·	·	·	·
O=[N+]([O-])c1ccc(/C=C/c2ccc3ccccc3n2)cc1	93*	74*	91*	4	94*	64*	64*	78*	94*	78*	14	PPC1 cytotox=61*
CCN(CC)C(=O)C(Sc1ccccc1)c1ccccc1 (stereo unspecified)	1	-4	4	3	8	0	·	·	·	·	·	PPC1 cytotox=2
Cc1ccc(C(=O)N/N=C/c2ccc([N+](=O)[O-])s2)cc1	6	23	7	44*	12	38	·	·	·	·	·	PPC1 cytotox=36;SENP8 conf-2=24
c1ccc(-c2nnc(NC3=NCCC3)o2)cc1	7	33	37	24	43	40	·	·	·	·	·
CN(C)c1ccc(Nc2nc(-c3cccnc3)cs2)cc1	88*	67*	87*	24	89*	70*	43	78*	96*	92*	32	PPC1 cytotox=68*
COc1ccc(/C=N/NC(=O)c2nn(-c3ccccc3)c(=O)c3c(N)scc23)cc1	52*	-8	18	74*	12	-12	24	68*	21	61*	3	SENP8 conf-2=83*
Cc1ccc(C(=O)Nc2cc3ccccc3oc2=O)cc1	91*	82*	89*	-304	98*	72*	33	33	18	56*	6	PPC1 cytotox=72*
Cc1ccc(OCc2nc3ccccc3[nH]2)cc1	45	30	61*	4	68*	49	52*	53*	78*	70*	61*	PPC1 cytotox=43
CC(C)NC(=O)C1(C)CN(S(C)(=O)=O)CC(=O)N1Cc1cccc(F)c1 (stereo unspecified)	·	-5	·	9	·	·	·	·	·	·	·
Cc1ccc(NC(=O)N2CCc3ccccc32)cc1	86*	63*	89*	32	94*	67*	91*	94*	101*	94*	94*	PPC1 cytotox=65*
COc1cccc(-c2nc(-c3ccccn3)no2)c1	97*	·	92*	·	97*	76*	95*	98*	103*	98*	96*	PPC1 cytotox=81*
COc1ccc(-c2cn(CCC(=O)O)c(-c3ccncc3)n2)cc1	-9	5	-10	-132	-1	·	·	·	·	·	·
CN1C2C=C3C(C#N)=C(N)C(C#N)(C#N)[C@@H](c4cccs4)C3C1CC2 (stereo partly specified)	1	-6	0	-298	4	17	·	·	·	·	·	PPC1 cytotox=6
SMILES	SENP6 inh	C8 TRAIL sens	SENP8 block-1	SENP8 block-2	SENP7 inh	PPC-1+TRAIL kill	SENP8 conf-1	SENP6 conf	SENP7 confirm	Casp3 select	SENP luc ctr	others
NC(=O)c1ccccc1NC(=O)/C=C/c1ccc(Cl)cc1	51*	68*	22	3	63*	56*	1	17	89*	66*	18	PPC1 cytotox=57*
NS(=O)(=O)c1ccc(NC(=O)CN2CCc3ccccc3C2)cc1	-9	1	5	6	0	·	·	·	·	·	·
Cc1cccc(C(=O)n2c(=S)nc3ccccn32)c1	91*	74*	46	3	90*	70*	77*	82*	92*	69*	56*	PPC1 cytotox=70*
CCC(C)NC(=O)c1ccc2c(Cl)c3c(nc2c1)CCC3 (stereo unspecified)	34	41	6	13	28	18	·	·	·	·	·
COc1ccc2nc(Nc3ccccc3OC)sc2c1	92*	69*	92*	16	98*	61*	96*	96*	101*	91*	87*	PPC1 cytotox=57*
O=C(Nc1ccccc1Cl)N1C2CCC1CC(O)(c1cccnc1)C2 (stereo unspecified)	0	-8	5	3	5	-2	·	·	·	·	·	PPC1 cytotox=9
O=[N+]([O-])c1cccc(S(=O)(=O)NCC2CCCO2)c1 (stereo unspecified)	-14	7	-3	20	-3	13	·	·	·	·	·
Cc1csc(N(C)C(=O)CSc2nnc(COc3ccccc3C)o2)n1	-13	20	-8	18	-11	-21	·	·	·	·	·	PPC1 cytotox=-15
CCCc1cc2c(=O)c(-c3ccc4c(c3)OCCO4)coc2cc1OS(C)(=O)=O	4	28	-9	8	-11	-6	·	·	·	·	·
N/C(=N\OC(=O)c1ccccc1[N+](=O)[O-])c1cccnc1	-10	-15	-5	25	-5	44	·	·	·	·	·
